Consider 18 molecules from PubChem BioAssay (Tox21).

Records with an inconclusive call do not appear. Unmarked numbers belong to inactive results. Activity calls are given as the source filed them. Unless noted, the call rests on the fitted dose curve; in most records, active means well fitted curve in the direction sought with a large enough effect in the repeat runs; inconclusive means weak or mixed curves; inactive means no such curve, though single readings can be large; an effect the other way counts as inactive or inconclusive.

Test [1] can be described thus: qHTS assay to identify small molecule agonists of the vitamin D receptor (VDR) signaling pathway - cell viability counter screen (AID 743224). Further: series mostly up to about 63 µM; on the % scale 0 is the no-effect control and ±100 the full control effect; nearly all actives have a fitted effect of over 50% in size. In a few lines:
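In parallel with the bla FRET readout, cytotoxicity toward VDR-bla cells after 16 h compound exposure was assessed by CellTiter-Glo, with luminescence recorded after a 30 min room-temperature incubation.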
In general terms: Quantitative high-throughput screening tests each substance at several concentrations.

A short description of test [2]: qHTS assay to identify small molecule antagonists of the vitamin D receptor (VDR) signaling pathway - cell viability counter screen (AID 743225). Further: on the % scale 0 is the no-effect control and ±100 the full control effect; nearly all actives have a fitted effect of over 50% in size. The method, boiled down:
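Compounds were pinned onto VDR-bla HEK 293T cells together with 1-alpha,25-dihydroxyvitamin D3 at 3 nM final. After 16 h at 37C and 5% CO2 plus the reporter readout, cell viability was measured by CellTiter-Glo luminescence (30 min, room temperature).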

A short description of test [3]: qHTS assay to identify small molecule agonists of the NFkB signaling pathway (AID 1159509; active means well fitted curve in the direction sought with a large enough effect in the signal ratio in the repeat runs, not every such curve was filed as active; the % refers to the signal ratio; further: series mostly up to about 61 µM; on the % scale 0 is the no-effect control and ±100 the full control effect). In a few lines:
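Beta-lactamase reporter assay run in quantitative high-throughput format on an NF-kB-responsive ME-180 line, with 5 hr compound treatment and a FRET-based blue/green fluorescence readout.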

Test [4] in a line: qHTS assay to identify small molecule agonists of the NFkB signaling pathway - cell viability counter screen (AID 1159515; calls by dose curve; further: series mostly up to about 61 µM; on the % scale 0 is the no-effect control and ±100 the full control effect; nearly all actives have a fitted effect of over 55% in size). In a few lines:
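Plate 2,000 NFkB-bla ME-180 cells/well; incubate overnight. Add compounds, 5 hr at 37 C. Add FRET substrate, 1.5 hr RT. Add CellTiter-Glo, 30 min RT; read luminescence.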

A short description of test [5]: qHTS assay to identify small molecule agonists of the endoplasmic reticulum stress response signaling pathway (AID 1159516; active means well fitted activation curve with a large enough effect in the signal ratio in the repeat runs, not every such curve was filed as active; the % refers to the signal ratio; further: on the % scale 0 is the no-effect control and ±100 the full control effect). In a few lines:
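Beta-lactamase expression from the ER stress response element in HeLa reporter cells is quantified with the LiveBLAzer B/G FRET substrate, read at 405 nm excitation after 2 hr at room temperature, following 5 hr compound treatment at 37 C.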

A short description of test [6]: qHTS assay to identify small molecule agonists of the endoplasmic reticulum stress response signaling pathway - cell viability counter screen (AID 1159517; calls by dose curve; further: nearly all actives have a fitted effect of over 50% in size; further: potency means the concentration at half of the fitted maximal effect). The method, boiled down:
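After overnight attachment, ESRE-bla HeLa cells were treated with Tox21 library compounds for 5 hr. CellTiter-Glo luminescence, read 30 min post-addition at room temperature, reported viability.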

Test [7] in a line: qHTS assay to identify small molecule antagonists of the retinoid-related orphan receptor gamma (ROR-gamma) signaling pathway - cell viability counter screen (AID 1159520). Further: on the % scale 0 is the no-effect control and ±100 the full control effect; nearly all actives have a fitted effect of over 50% in size. In a few lines: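 Cytotoxicity was read from cellular ATP (CellTiter-Glo luminescence) after 16 hr at 37 C with 1 uM doxycycline induction. The inducer was added 2 hr after compound transfer to Tet-on ROR gamma CHO cells.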

The target of test [8] is Nuclear receptor ROR-gamma (Homo sapiens) (UniProt P51449). Description: qHTS assay to identify small molecule antagonists of the retinoid-related orphan receptor gamma (ROR-gamma) signaling pathway (AID 1159521). In a few lines:
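Test compounds were applied to Tet-on RORγ CHO cells 2 h ahead of doxycycline hyclate (1 uM final). Luciferase reporter activity was quantified by luminescence after 16 h at 37 C and 5% CO2.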

Test [9] in a line: qHTS assay to identify small molecule agonists of the AP-1 signaling pathway - cell viability counter screen (AID 1159525; calls by dose curve; further: nearly all actives have a fitted effect of over 55% in size). In a few lines: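 Intracellular ATP by Cell Titer Glo luminescence (30 min, RT) in the same ME-180 AP-1-bla wells after the 5 h compound exposure at 37 °C. Normalised to tetra n-octyl ammonium bromide and DMSO controls.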
Test [10] in a line: qHTS assay to identify small molecule agonists of the AP-1 signaling pathway (AID 1159526; calls by dose curve; further: on the % scale 0 is the no-effect control and ±100 the full control effect).
Test [11] deals with Retinoic acid receptor RXR-alpha (Homo sapiens) (UniProt P19793). Description: qHTS assay to identify small molecule agonists of the RXR signaling pathway (AID 1159527; calls by dose curve; further: on the % scale 0 is the no-effect control and ±100 the full control effect; nearly all actives have a fitted effect of over 35% in size). In a few lines: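 Using 9-cis retinoic acid as the reference agonist, chemicals were tested in HEK 293T cells […] for 16 hr; substrate loading lasted 2 hr at room temperature.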
Retinoic acid receptor RXR-alpha (Homo sapiens), sequence (P19793 whole entry, looked up): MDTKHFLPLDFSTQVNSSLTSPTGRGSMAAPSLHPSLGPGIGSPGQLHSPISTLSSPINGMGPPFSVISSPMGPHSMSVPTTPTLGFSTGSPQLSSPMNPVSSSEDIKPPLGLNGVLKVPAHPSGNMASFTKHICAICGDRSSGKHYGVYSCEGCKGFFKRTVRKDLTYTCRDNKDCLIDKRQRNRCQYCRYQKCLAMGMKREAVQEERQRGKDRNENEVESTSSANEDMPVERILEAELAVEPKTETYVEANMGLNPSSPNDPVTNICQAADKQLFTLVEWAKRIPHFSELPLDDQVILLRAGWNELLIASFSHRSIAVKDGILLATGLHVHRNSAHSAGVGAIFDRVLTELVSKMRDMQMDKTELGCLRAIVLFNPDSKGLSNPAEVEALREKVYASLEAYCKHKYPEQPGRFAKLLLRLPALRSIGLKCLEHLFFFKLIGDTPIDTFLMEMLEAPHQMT

Test [12] can be described thus: qHTS assay to identify small molecule agonists of the RXR signaling pathway - cell viability counter screen (AID 1159529). In a few lines:
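Compounds dissolved in DMSO were pinned onto HEK 293T cells carrying a beta-lactamase reporter under RXR-alpha control and incubated 16 hr. Cytotoxicity was then quantified by CellTiter-Glo luminescence.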

Test [13] in a line: qHTS assay to identify small molecule antagonists of the retinoid acid receptor (RAR) signaling pathway - cell viability counter screen (AID 1159551). Further: on the % scale 0 is the no-effect control and ±100 the full control effect; nearly all actives have a fitted effect of over 35% in size. In a few lines: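 Viability of C3RL4 cells is quantified from ATP by luminescence after 6 h treatment at 37 C with compounds and 1 uM retinol.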
Test [14] in a line: qHTS assay to identify small molecule antagonists of the estrogen related receptor (ERR) signaling pathway from Tox21 library - cell viability counter screen (AID 1224834). Further: on the % scale 0 is the no-effect control and ±100 the full control effect; nearly all actives have a fitted effect of over 30% in size. In a few lines: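 In this quantitative HTS format, ERR cells receive compounds in DMSO and are incubated for 17.5 h at 37 C. Live-cell protease activity is then detected with CellTiter-Fluor.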
The nature of test [15]: qHTS assay to identify small molecule antagonists of the estrogen related receptor (ERR) signaling pathway - cell viability counter screen (AID 1224818).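 Further: series mostly up to about 46 µM; viability measured after 17.5 h of compound exposure; on the % scale 0 is the no-effect control and ±100 the full control effect.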 The method, boiled down: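 Cytotoxicity check run alongside the ERR antagonist screen: cells exposed to test compounds 17.5 h at 37 C, viability taken as CellTiter-Fluor fluorescence intensity.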

`COc1ccc(Br)c(C)c1`: the Potency result in test [1], in [6], in test [11] and in test [14] was “inactive” in each case. Further, the outcome in test [2], in [3], in [4], in test [5], in [7] and in test [8] was inactive. In addition, the outcome in test [9], in [10], in test [12] and in [13] was inactive.
Regarding `C=C(C)C(=O)OCCOP(=O)(O)OCCOC(=O)C(=C)C`, the Potency entry in test [1], in test [6], in test [11] and in [14] was “inactive” in each case. For the same molecule, the molecule was called inactive in test [3], in test [4], in [5], in test [7], in test [8] and in test [9]. In addition, the molecule was classed as inactive in [10], in [12] and in [13].
Take `CC(C)NCC(O)COc1cccc2[nH]ccc12` (stereo not given): the Potency result in test [1], in [6], in test [11] and in test [14] was “inactive” throughout. For the same molecule, the outcome in [2], in test [3], in test [4], in test [5], in test [7] and in test [8] was inactive. In addition, the call in [9], in test [10], in test [12], in test [13] and in test [15] was inactive.
In the case of `O=C1c2ccccc2C(=O)N1CCl`, the Potency entry in test [1], in test [6], in [11] and in test [14] was “inactive” throughout. For the same molecule, the call in test [3], in test [4], in [5], in test [7], in test [8] and in test [9] was inactive. Moreover, the molecule was called inactive in test [10], in test [12] and in test [13].
In the case of `O=C1O[C@@H]2[C@@H](O)[C@H](O)O[C@@H]2[C@H]1O`, the Potency result in test [1], in test [6], in test [11] and in test [14] was “inactive” in each case. Besides, the outcome in test [2], in [3], in [4], in test [5], in test [7] and in test [8] was inactive. The outcome in test [9], in [10], in test [12] and in test [13] was inactive.
As to `COCCOCCOCCOCCO`, the Potency entry in test [1], in test [6], in test [11] and in test [14] was “inactive” in each case. Further, the result in test [3], in test [4], in [5], in [7], in test [8] and in [9] was inactive. Also, the molecule was classed as inactive in [10], in test [12] and in [13].
On to `CCCCN`, for which the Potency entry in test [1], in [6], in test [11] and in test [14] was “inactive” in each case. Moreover, the result in [2], in test [3], in [4], in test [5], in test [7] and in [8] was inactive. The result in [9], in test [10], in [12] and in test [13] was inactive.
On to `Cc1cc(Cl)c(C)cc1Cl`, for which the Potency entry in [1], in test [11] and in [14] was “inactive” each time. Besides, the molecule was classed as inactive in test [2], in [3], in test [4], in test [5], in [7] and in test [8]. Further, the result in test [9], in test [10], in test [12] and in test [13] was inactive. Moreover, in test [6], the Potency was 54.9 µM (active).
`CC(C)(C)c1n[nH]c(=S)n(N)c1=O`: the Potency entry in test [1], in test [6], in [11] and in [14] was “inactive” in each case. The result in test [2], in test [3], in test [4], in test [5], in test [7] and in [8] was inactive. Also, the result in test [9], in test [10], in test [12] and in test [13] was inactive.
For the molecule `CC(C)CCCCOC(=O)c1ccccc1C(=O)OCCCCC(C)C`, the Potency entry in test [1], in [6], in [11] and in [14] was “inactive” in each case. Moreover, the outcome in test [2], in [3], in test [4], in test [5], in test [7] and in test [8] was inactive. In addition, the molecule was classed as inactive in [9], in test [10], in test [12] and in test [13].
`Cc1nc2n(c(=O)c1CCN1CCC(c3noc4cc(F)ccc34)CC1)CCC[C@H]2O`: the Potency entry in test [1] and in test [6] was “inactive” each time. Also, the call in test [2], in test [3], in test [4] and in test [5] was inactive. Besides, the activity, negative = cytotoxicity in [7] is 0.561% [at 19 µM]. In addition, the activity change, negative = inhibition in [8] was 29.3% [at 19 µM]. The viability change, negative = cytotoxic in test [9] is 2.97% [at 15.8 µM]; in test [14] it was 0.131% [at 19 µM]. Also, the activation in test [10] was 6.23% [at 15.8 µM]; in test [11], 4.51% [at 15.8 µM]. Further, the results for the activity change, negative = cytotoxicity in [12] and in test [13] were -5.89% [at 15.8 µM] and 0.276% [at 19 µM], respectively.
Take `CC[C@H](C)C(=O)O[C@H]1C[C@H](O)C=C2C=C[C@H](C)[C@H](CC[C@@H](O)C[C@@H](O)CC(=O)O)[C@H]21`: the Potency entry in test [1], in test [6], in [11] and in [14] was “inactive” in each case. The outcome in test [2], in test [3], in [4], in [5], in [7] and in test [8] was inactive. For the same molecule, the molecule was classed as inactive in test [9], in [10], in test [12] and in test [13].
On to `C[C@@H](Oc1ccc(CNC(=O)c2cccnc2Oc2ccc3c(c2)OCO3)c(F)c1)C(=O)O`, for which the Potency result in test [1], in test [6], in [11] and in [14] was “inactive” throughout. The call in test [2], in test [3], in test [4], in test [5], in test [7] and in test [8] was inactive. Also, the molecule was classed as inactive in test [9], in test [10], in test [12] and in [13].
`C[C@H](CCC(=O)O)[C@H]1CC[C@H]2[C@@H]3C(=O)C[C@@H]4CC(=O)CC[C@]4(C)[C@H]3CC(=O)[C@]12C`: the Potency entry in test [1], in test [6], in test [11] and in test [14] was “inactive” throughout. In addition, the molecule was classed as inactive in test [2], in [3], in test [4], in [5], in [7] and in test [8]. In addition, the result in [9], in test [10], in [12] and in test [13] was inactive.
Regarding `CC(C)CC(C)CC(C)CC(C)COC(=O)c1ccccc1C(=O)OCC(C)CC(C)CC(C)CC(C)C` (stereo not given), the Potency entry in test [1], in test [6], in test [11] and in [14] was “inactive” in each case. For the same molecule, the molecule was classed as inactive in [2], in test [3], in test [4], in test [5], in test [7] and in [8]. Moreover, the result in test [9], in [10], in test [12] and in test [13] was inactive.
Turning to `CC(C(=O)O)c1ccc2c(c1)CC(=O)c1ccccc1S2` (stereo not given), the Potency entry in test [1], in test [6], in [11] and in test [14] was “inactive” throughout. Also, the molecule was called inactive in test [2], in [3], in test [4], in test [5], in test [7] and in test [8]. Moreover, the molecule was called inactive in [9], in [10], in [12] and in test [13].
As for `C=CCCCCCCCCCCCC`, the Potency result in [1], in test [6], in [11] and in [14] was “inactive” each time. The molecule was called inactive in test [2], in test [3], in test [4], in test [5], in [7] and in test [8]. Besides, the molecule was classed as inactive in test [9], in test [10], in [12] and in test [13].
On to `CC(=O)NCc1c(I)c(NC(C)=O)c(I)c(C(=O)O)c1I`, for which the Potency result in [1], in test [6], in [11] and in test [14] was “inactive” in each case. Moreover, the result in test [2], in [3], in test [4], in test [5], in [7] and in test [8] was inactive. In addition, the molecule was called inactive in test [9], in test [10], in [12] and in test [13].
